Inconclusive results are not listed. Calls of active or inactive are those of the source. Calls come from the whole dose curve; as a rule, active = well fitted cell-killing curve with a large enough effect; inconclusive = small, poorly fitted or top-dose-only effect, or effect the other way; inactive = no such curve, though single readings can be large or run the other way.
Assay: Quantitative High-Throughput drug screen in 47 multiple myeloma cell lines against the NCATS MIPE library collection: FR4_PLB cell viability assay (AID 1918924; note: nearly all actives have a fitted effect of over 35% in size)
Conditions: FR4_PLB myeloma cells viability, CellTiter-Glo ATP, 48 h; series mostly up to 45.8 µM
Text: PI: Beverly A. Mock Ph.D.
Laboratory of Cancer Biology and Genetics,
Center for Cancer Research, National Cancer Institute,
National Institute of Health, Bethesda, Maryland
Drug resistance and disease progression are common in multiple myeloma (MM) patients, underscoring the need for new therapeutic combinations. […] We hypothesized that effective combinations would reduce MYC expression and enhance p16 activity. […] These preclinical data identify potentially useful drug combinations for evaluation in drug-resistant MM and reveal potential mechanisms of combined drug sensitivity.
Described herein is the primary MIPE qHTS used to cherrypick compounds. Validated compounds were then further tested for potential synergistic activiy.
[1] Peat TJ, Gaikwad SM, Dubois W, Gyabaah-Kessie N, Zhang S, Gorjifard S, Phyo Z, Andres M, Hughitt VK, Simpson RM, Miller MA, Girvin AT, Taylor A, Williams D, D'Antonio N, Zhang Y, Rajagopalan A, Flietner E, Wilson K, Zhang X, Shinn P, Klumpp-Thomas C, McKnight C, Itkin Z, Chen L, Kazandijian D, Zhang J, Michalowski AM, Simmons JK, Keats J, Thomas CJ, Mock BA. Drug combinations identified by high-throughput screening promote cell cycle transition and upregulate Smad pathways in myeloma. Cancer Lett. 2023 Aug 1;568:216284. doi: 10.1016/j.canlet.2023.216284. Epub 2023 Jun 24. PMID: 37356470; PMCID: PMC10408729.
SEQUENCE No. (e.g., 1, 2, 3, etc.); […] (e.g., Cells, Incubation, Reagent, etc.); VALUE and DESCRIPTION.
1; Cells; 5 uL; white, solid bottom 1536-well Greiner assay plate.
2; Compounds; 23 nL; Kalypsis pin tool (Wako USA) equipped with a 1536-well pin head to transfer to the assay plates.
3; Incubation; 48 hours; 37C incubation.
4; Reagent;5uL; CellTiter Glo (Promega).
5; Detector; 425V; Luminescence; Viewlux PerkinElmer.
NOTES (numbers refer to Sequence numbers above)
1. The cell-based screening methods employed in this study were like those previously published. Briefly, the corresponding myeloma cell lines were screened in 1,536-well plates with 500 cells, 5-uL per well for inhibition of cell viability (assessed by measuring ATP levels with CellTiterGlo).
2. NCATS MIPE 4.0 library of approved and investigational drugs were added using the Kalypsis pin tool. Wells treated with DMSO only for 100% viability and media only wells for 0% viability were used as controls.
3. The assay plates were covered and incubated for 48 hours in a 37C, 5% CO2 incubator with controlled humidity.
4. After 48 hours, CellTilter-GloTM luminescent substrate mix (Promega) reagent was added to the assay plate and plates we incubated for 5 min at room temperature.
5. Signal was measured as median relative luminescence units on a ViewLux (PerkinElmer) multiplate reader.
[1] Heske CM, Davis MI, Baumgart JT, Wilson K, Gormally MV, Chen L, Zhang X, Ceribelli M, Duveau DY, Guha R, Ferrer M, Arnaldez FI, Ji J, Tran HL, Zhang Y, Mendoza A, Helman LJ, Thomas CJ. Matrix Screen Identifies Synergistic Combination of PARP Inhibitors and Nicotinamide Phosphoribosyltransferase (NAMPT) Inhibitors in Ewing Sarcoma. Clin Cancer Res. 2017 Dec 1;23(23):7301-7311. doi: 10.1158/1078-0432.CCR-17-1121. Epub 2017 Sep 12. PMID: 28899971; PMCID: PMC6636827.
Potency is the fitted concentration of half-maximal effect.

Row | Structure (SMILES) | Potency
1 | Cc1cc(Nc2cc(CN3CCOCC3)c3nc(C)c(Cc4ccc(Cl)cc4F)n3n2)n[nH]1 | 7430 nM (active)
2 | CC(=O)c1c(C)c2cnc(Nc3ccc(N4CCNCC4)cn3)nc2n(C2CCCC2)c1=O | 18700 nM (active)
3 | O=C(CCCCCCC(=O)Nc1ccc([C@H]2O[C@@H](CSc3nc(-c4ccccc4)c(-c4ccccc4)o3)C[C@@H](c3ccc(CO)cc3)O2)cc1)NO | 11800 nM (active)
4 | Cc1[nH]c2ccccc2c1CCNCc1ccc(C=CC(=O)NO)cc1 | 46.9 nM (active)
5 | CC(C)c1ccccc1Cc1cc(C(=O)Nc2ccc(S(=O)(=O)c3ccccc3C(C)(C)C)cc2)c(O)c(O)c1O | 9350 nM (active)
6 | Cc1nc(Nc2n[nH]c3c2CN(C(=O)N[C@H](CN(C)C)c2ccccc2)C3(C)C)c2sccc2n1 | 833 nM (active)
7 | OCCCNc1cc(-c2ccnc(Nc3cccc(Cl)c3)n2)ccn1 | 118 nM (active)
8 | CC[C@@]1(O)C(=O)OCc2c1cc1n(c2=O)Cc2cc3cc(O)ccc3nc2-1 | 1180 nM (active)
9 | Cc1ccc(NC(=O)C2(c3ccc4c(c3)OC(F)(F)O4)CC2)nc1-c1cccc(C(=O)O)c1 | 46.9 nM (active)
10 | CC(C)(C)OC(=O)Nc1ccc(-c2cc(C(=O)NCCCCCCC(=O)NO)no2)cc1 | 1320 nM (active)
11 | Cc1cc(N2CCOCC2)cc2[nH]c(-c3c(NC[C@@H](O)c4cccc(Cl)c4)cc[nH]c3=O)nc12 | 23500 nM (active)
12 | CC=CC1=C(C(=O)O)N2C(=O)[C@H](NC(=O)[C@H](N)c3ccc(O)cc3)[C@@H]2SC1 | inactive
13 | CCS(=O)(=O)c1cccc(-c2cc(C(=O)NC3CCN(C)CC3)c(C)c3[nH]c4ncc(C)cc4c23)c1 | 2350 nM (active)
14 | O=C(O)Cn1nnc(-c2cc(N3CCC(Oc4cc(F)ccc4Br)CC3)no2)n1 | inactive
15 | C[C@@]12O[C@@H](C[C@]1(O)CO)n1c3ccccc3c3c4c(c5c6ccccc6n2c5c31)CNC4=O | 6620 nM (active)
16 | O=C(O)CO.[NH2-].[NH2-].[Pt+2] | inactive
17 | C[C@@H]1COC(Nc2ccc3ncnc(Nc4ccc(OCc5nccs5)c(Cl)c4)c3c2)=N1 | 16600 nM (active)
18 | CN1CCN(c2cc(C(=O)Nc3ccc4c(c3)-c3c(c(C(N)=O)nn3-c3ccc(F)cc3)CC4)c(Cl)cn2)CC1 | 16600 nM (active)
19 | CNC(=O)c1ccc(N2C(=S)N(c3cnc(C#N)c(C(F)(F)F)c3)C(=O)C23CCC3)cc1F | 14800 nM (active)
20 | Cn1c(CNc2ccc(C(=N)N)cc2)nc2cc(C(=O)N(CCC(=O)O)c3ccccn3)ccc21 | inactive

Row | Structure (SMILES) | Potency
21 | Nc1cccc(-c2cc3c(Oc4cccc(O)c4)ncnc3[nH]2)c1 | 14800 nM (active)
22 | CN1CC[C@@H](c2c(O)cc(O)c3c(=O)cc(-c4ccccc4Cl)oc23)[C@@H](O)C1 | 33.2 nM (active)
23 | C#Cc1cccc(Nc2ncnc3cc(OC)c(OCCCCCCC(=O)NO)cc23)c1 | 74.3 nM (active)
24 | CC(C)C[C@H](NC(=O)CNC(=O)c1cc(Cl)ccc1Cl)B(O)O | 83.3 nM (active)
25 | Cc1c(CN2CCN(S(C)(=O)=O)CC2)sc2c(N3CCOCC3)nc(-c3cnc(N)nc3)nc12 | 105 nM (active)
26 | O=C(O)[C@H](Cc1c[nH]c2ccccc12)N1C(=O)c2ccccc2C1=O | inactive
27 | Nc1nc(Nc2ccc(S(N)(=O)=O)cc2)nn1C(=O)c1c(F)cccc1F | 4180 nM (active)
28 | CCOC(=O)C1=C(C)NC2=C(C(=O)CC(C)(C)C2)C1c1ccc(-c2ccccc2)cc1 (stereo not given) | 20900 nM (active)
29 | COC(=O)Nc1ccc(-c2nc(N3CCOCC3)c3cnn(C4CCN(Cc5cccnc5)CC4)c3n2)cc1 | 46.9 nM (active)
30 | CCCCN1CCC(CNC(=O)c2c3n(c4ccccc24)CCCO3)CC1 | 11800 nM (active)
31 | C=CC(=O)Nc1cc2c(Nc3ccc(F)c(Cl)c3)ncnc2cc1OCCCN1CCOCC1 | 14800 nM (active)
32 | O=C(Nc1ncc(-c2cc(C(F)F)nn2-c2c(Cl)cccc2Cl)s1)C1CC1 | 235 nM (active)
33 | CC=C1NC(=O)[C@H]2CSSCCC=C[C@H](CC(=O)N[C@H](C(C)C)C(=O)N2)OC(=O)[C@H](C(C)C)NC1=O | 10.5 nM (active)
34 | CC(C)c1cnn2c(NCc3ccccc3)cc(N[C@@H](CO)[C@H](O)CO)nc12 | 264 nM (active)
35 | COc1cc2c(Oc3ccc(-c4cnc(Nc5ccc(F)cc5)n(C)c4=O)cc3F)ccnc2cc1OCCCN1CCOCC1 | 14800 nM (active)
36 | COCCn1c2c([n+](Cc3cnccn3)c1C)C(=O)c1ccccc1C2=O | 10.5 nM (active)
37 | COC(=O)C[C@](O)(CCCC(C)(C)O)C(=O)O[C@@H]1C(OC)=C[C@]23CCCN2CCc2cc4c(cc2[C@H]13)OCO4 | inactive
38 | Nc1nc(-c2nn(Cc3ccccc3F)c3ncccc23)nc(N)c1N1CCOCC1 | inactive
39 | CC(=O)SC[C@@H](C)C(=O)N1CCC[C@H]1C(=O)N[C@@H](Cc1ccccc1)C(=O)O | inactive
40 | CC(C)=CCCC(C)=CCCC(C)=CCSc1ccccc1C(=O)O | 1180 nM (active)
